Test results taken from PubChem BioAssay (NCI).
The panel holds about 83,000 compounds, 20% with a hit somewhere; the sample as a whole holds those more often.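 The test compound was applied at a single concentration to cells in 96-well plates for 48 hours, and percent growth was recorded.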 Unmarked numbers belong to inactive results. The source made the active and inactive calls. How the source made its calls: active means growth percent below 10; inactive means the rest.

Legend:
Experiment in all cases: NCI-60 one-dose screen, 48 h (100 = growth as untreated, 0 = no growth, -100 = all killed)
Settings in all cases: 10 µM
[1] = system: T-47D breast
[2] = system: BT-549 breast
[3] = system: MDA-MB-435 melanoma
[4] = system: SW-620 colon
[5] = system: MCF7 breast
[6] = system: HCT-116 colon
[7] = system: HCC-2998 colon
[8] = system: KM12 colon
[9] = system: MDA-MB-468 breast

**Q.** For `C/C(=N\N=C\c1ccc(Cl)c([N+](=O)[O-])c1)c1ccc2c(c1)Nc1ccccc1S2`, which growth [1] is on record?
**A.** The growth was 41.3%.

**Q.** And the growth [2]?
**A.** Its growth is 58.4%.

**Q.** And the growth [3]?
**A.** Its growth is 49.9%.

**Q.** And the growth [4]?
**A.** Its growth is 6.06% (active).

**Q.** What about the growth [5] of the same molecule?
**A.** The growth was 6.3% (active).

**Q.** And the growth [6]?
**A.** The growth was 19.4%.

**Q.** What about the growth [7] of the same molecule?
**A.** The growth was 8.71% (active).

**Q.** What about the growth [8] of the same molecule?
**A.** The growth was 29.4%.

**Q.** And the growth [9]?
**A.** Its growth is -29.3% (active).

**Q.** `O=C(CNc1nc(-c2ccccc2)cs1)Nc1ccc(Cl)cc1` was tested. Which growth [1] did it give?
**A.** Its growth is -34.6% (active).

**Q.** What about the growth [2] of the same molecule?
**A.** The growth was -54.5% (active).

**Q.** What about the growth [3] of the same molecule?
**A.** The growth was -58.5% (active).

**Q.** What about the growth [4] of the same molecule?
**A.** Its growth is -68.5% (active).

**Q.** What about the growth [5] of the same molecule?
**A.** Its growth is -85.5% (active).

**Q.** And the growth [6]?
**A.** The growth was -41.2% (active).

**Q.** And the growth [7]?
**A.** Its growth is -94.6% (active).

**Q.** What about the growth [8] of the same molecule?
**A.** The growth was -83.8% (active).

**Q.** What about the growth [9] of the same molecule?
**A.** The growth was -81.2% (active).

**Q.** `O=C(CS(=O)(=O)c1oc(-c2ccc(Cl)cc2)nc1S(=O)(=O)c1ccc(Cl)cc1)N1CCOCC1` was tested. Which growth [1] did it give?
**A.** The growth was -50.2% (active).

**Q.** And the growth [2]?
**A.** Its growth is 52.4%.

**Q.** What about the growth [3] of the same molecule?
**A.** Its growth is 47%.

**Q.** And the growth [4]?
**A.** The growth was -18.3% (active).

**Q.** What about the growth [5] of the same molecule?
**A.** Its growth is 11.3%.

**Q.** What about the growth [6] of the same molecule?
**A.** Its growth is 4.36% (active).

**Q.** What about the growth [7] of the same molecule?
**A.** Its growth is 51%.

**Q.** What about the growth [8] of the same molecule?
**A.** The growth was 55.8%.

**Q.** And the growth [9]?
**A.** Its growth is -4.97% (active).

**Q.** For `COc1ccc(N(C)c2cc(C#N)nc3ccccc23)cc1/C=C/C(=O)NO`, which growth [1] is on record?
**A.** Its growth is -10.8% (active).

**Q.** What about the growth [2] of the same molecule?
**A.** Its growth is -49.4% (active).

**Q.** And the growth [3]?
**A.** The growth was -70.5% (active).

**Q.** What about the growth [4] of the same molecule?
**A.** Its growth is -37.5% (active).

**Q.** And the growth [5]?
**A.** Its growth is -20.8% (active).

**Q.** And the growth [6]?
**A.** The growth was -9.52% (active).

**Q.** And the growth [7]?
**A.** The growth was -94.8% (active).

**Q.** And the growth [8]?
**A.** Its growth is -37.1% (active).

**Q.** What about the growth [9] of the same molecule?
**A.** The growth was -86.1% (active).

**Q.** Which growth [1] does the source give for `O=c1oc2ccc(-c3ccc(F)cc3F)cc2c(=O)n1-c1ccc(F)c(Cl)c1` here?
**A.** Its growth is -11.8% (active).

**Q.** What about the growth [2] of the same molecule?
**A.** The growth was -51.9% (active).

**Q.** And the growth [3]?
**A.** The growth was -17.7% (active).

**Q.** What about the growth [4] of the same molecule?
**A.** The growth was 3.17% (active).

**Q.** And the growth [5]?
**A.** Its growth is -17.2% (active).

**Q.** And the growth [6]?
**A.** Its growth is 4.77% (active).

**Q.** And the growth [7]?
**A.** The growth was 2.58% (active).

**Q.** What about the growth [8] of the same molecule?
**A.** Its growth is -22.7% (active).

**Q.** What about the growth [9] of the same molecule?
**A.** The growth was -47% (active).

**Q.** What does the source list for `CC1(c2ccccc2)NC(=O)N(CC(=O)Nc2ccc(C(=O)/C=C/c3ccc(Cl)cc3)cc2)C1=O` (configuration not stated)?
**A.** growth [1]: 10.4%; growth [2]: 1.57% (active); growth [3]: -76.4% (active); growth [4]: -58.9% (active); growth [5]: -66.6% (active); growth [6]: -69.1% (active); growth [7]: -99.1% (active); growth [8]: -81.4% (active); growth [9]: -9.47% (active)

**Q.** `CCCn1c(O)c(N=Nc2nc(-c3cc4ccccc4oc3=O)cs2)c2cc(Br)ccc21` was tested. Which growth [1] did it give?
**A.** Its growth is 98.8%.

**Q.** What about the growth [2] of the same molecule?
**A.** Its growth is 113%.

**Q.** And the growth [3]?
**A.** The growth was 105%.

**Q.** What about the growth [4] of the same molecule?
**A.** The growth was 106%.

**Q.** What about the growth [5] of the same molecule?
**A.** The growth was 90.4%.

**Q.** And the growth [6]?
**A.** Its growth is 101%.

**Q.** What about the growth [7] of the same molecule?
**A.** The growth was 99.1%.

**Q.** What about the growth [8] of the same molecule?
**A.** The growth was 106%.

**Q.** And the growth [9]?
**A.** Its growth is 94.8%.

**Q.** `Cc1noc2c(Cc3ccccc3)nn(CC(=O)N/N=C/c3ccc(F)cc3)c(=O)c12` was tested. Which growth [1] did it give?
**A.** The growth was 12.6%.

**Q.** What about the growth [2] of the same molecule?
**A.** Its growth is 64.1%.

**Q.** What about the growth [3] of the same molecule?
**A.** The growth was 71.1%.

**Q.** What about the growth [4] of the same molecule?
**A.** Its growth is 79.9%.

**Q.** And the growth [5]?
**A.** The growth was 61.7%.

**Q.** And the growth [6]?
**A.** The growth was 35%.

**Q.** And the growth [7]?
**A.** The growth was 67.1%.

**Q.** And the growth [8]?
**A.** Its growth is 86.2%.

**Q.** What about the growth [9] of the same molecule?
**A.** Its growth is 85.4%.

**Q.** With `CC1(c2ccccc2)NC(=O)N(CC(=O)Nc2ccc(C(=O)/C=C/c3ccccc3)cc2)C1=O` (configuration not stated) as the molecule, how does the growth [1] read?
**A.** The growth was 18.3%.

**Q.** And the growth [2]?
**A.** The growth was 36%.

**Q.** And the growth [3]?
**A.** Its growth is -23% (active).

**Q.** What about the growth [4] of the same molecule?
**A.** Its growth is 32.4%.

**Q.** And the growth [5]?
**A.** Its growth is -19.6% (active).

**Q.** What about the growth [6] of the same molecule?
**A.** Its growth is -65% (active).

**Q.** And the growth [7]?
**A.** Its growth is -15.6% (active).

**Q.** What about the growth [8] of the same molecule?
**A.** The growth was -73% (active).

**Q.** And the growth [9]?
**A.** Its growth is -2.64% (active).

**Q.** What does the source list for `C=C1CCC2C3(C)COC(c4cccc(F)c4)OC3CCC2(C)C1CC(O)C1=CCOC1=O` (configuration not stated)?
**A.** growth [1]: 37.9%; growth [2]: -4.37% (active); growth [3]: 57.7%; growth [4]: 6.42% (active); growth [5]: 14.2%; growth [6]: -7.46% (active); growth [7]: 63.1%; growth [8]: 59.6%; growth [9]: 52.1%

**Q.** Which growth [1] does the source give for `O=C(c1ccccc1)n1ccc(-c2cc3cc(Br)ccc3oc2=O)n1` here?
**A.** The growth was 1.35% (active).

**Q.** And the growth [2]?
**A.** The growth was 39.2%.

**Q.** What about the growth [3] of the same molecule?
**A.** Its growth is 48.9%.

**Q.** What about the growth [4] of the same molecule?
**A.** The growth was 45.8%.

**Q.** And the growth [5]?
**A.** Its growth is -8.53% (active).

**Q.** And the growth [6]?
**A.** Its growth is 16%.

**Q.** And the growth [7]?
**A.** Its growth is 17%.

**Q.** What about the growth [8] of the same molecule?
**A.** Its growth is 27.9%.

**Q.** And the growth [9]?
**A.** Its growth is -25.9% (active).

**Q.** For `COc1ccccc1C(=O)NNC(=O)CSc1nc2c(c(=O)[nH]1)CCCC2`, which growth [1] is on record?
**A.** The growth was 81.2%.

**Q.** What about the growth [2] of the same molecule?
**A.** Its growth is 101%.

**Q.** And the growth [3]?
**A.** The growth was 109%.

**Q.** What about the growth [4] of the same molecule?
**A.** The growth was 112%.

**Q.** What about the growth [5] of the same molecule?
**A.** The growth was 95.8%.

**Q.** And the growth [6]?
**A.** Its growth is 102%.

**Q.** And the growth [7]?
**A.** The growth was 108%.

**Q.** And the growth [8]?
**A.** The growth was 94.5%.

**Q.** What about the growth [9] of the same molecule?
**A.** Its growth is 120%.

**Q.** `O=c1c2ccccc2nc(COc2ccccc2)n1/N=C/c1ccc(N2CCCC2)cc1` was tested. Which growth [1] did it give?
**A.** Its growth is 57.7%.

**Q.** And the growth [2]?
**A.** The growth was 84.8%.

**Q.** And the growth [3]?
**A.** Its growth is 99.5%.

**Q.** And the growth [4]?
**A.** The growth was 109%.

**Q.** And the growth [5]?
**A.** Its growth is 87.6%.

**Q.** And the growth [6]?
**A.** Its growth is 79.5%.

**Q.** What about the growth [7] of the same molecule?
**A.** The growth was 106%.

**Q.** What about the growth [8] of the same molecule?
**A.** Its growth is 96.7%.

**Q.** What about the growth [9] of the same molecule?
**A.** Its growth is 137%.
